Experimental data published in PubChem BioAssay (NCATS).
“And” between values parts separate entries of the source, which are not always exact repeats. Equal entries are not always repeated. Inconclusive results are not listed. Values without a mark were called inactive. The source made the active and inactive calls. The call rests on the fitted dose curve; in most records, active means well fitted cell-killing curve with a large enough effect; inconclusive means small, poorly fitted or top-dose-only effect, or effect the other way; inactive means flat fitted curve, though single readings scatter.

assay: qHTS assay for cell viability of HEK293 cells (AID 743288); details: ATP luminescence (CellTiter-Glo), 18 h, stronger effect = lower value; further: nearly all actives have a fitted effect of over 50% in size
Summary of the method: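 Parental HEK293 cells, 2,000 per well, preincubated at least 5 h at 37 C, then exposed to compounds in DMSO for 18 h at 37 C. Viability by CellTiter-Glo ATP luminescence after 30 min at room temperature.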
On the % scale 0 is the no-effect control and ±100 the full control effect.

Row | Compound | max response
1 | CC(C)(C)NC(=O)[C@@H]1C[C@@H]2CCCC[C@@H]2CN1C[C@@H](O)[C@H](Cc1ccccc1)NC(=O)[C@H](CC(N)=O)NC(=O)c1ccc2ccccc2n1 | -26%
2 | CCCCCCCC(=O)O | -4.48% and -6.78%
3 | O=S(=O)(O)O | 9.97% and -5.38%
4 | Nc1ccn([C@H]2CS[C@@H](CO)O2)c(=O)n1 | -4.28%
5 | O=C(O)CCC(=O)C(=O)O | 2.53%
6 | CCCCCCCC/C=C\CCCCCCCC(=O)O | -8.54% and -13.9%

assay: qHTS assay for cell viability of the p53RE-bla HCT-116 cell line (AID 743292); details: p53RE-bla HCT-116 viability, ATP luminescence, 16 h; series mostly up to 95 µM; activity change, negative = cytotoxicity: at the top concentration; further: nearly all actives have a fitted effect of over 55% in size
Summary of the method: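 ATP-based luminescent viability (CellTiter-Glo, 30 min RT) after 16 h compound treatment at 37 C of p53RE-bla HCT-116 cells, seeded at 4,000 cells/well and rested 5 h before dosing.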

Row | Compound | outcome | activity change, negative = cytotoxicity [%]
7 | CCCCCCCC(=O)O | inactive | 
8 | O=S(=O)(O)O | inactive | 
9 | Nc1ccn([C@H]2CS[C@@H](CO)O2)c(=O)n1 |  | 0.719
10 | O=C(O)CCC(=O)C(=O)O |  | -1.65
11 | CCCCCCCC/C=C\CCCCCCCC(=O)O | inactive | 
